For 19 compounds, growth inhibition results are on record in PubChem BioAssay (NCI).

SMILES strings stand for the structures. Where “and” joins values, the source holds several entries; their conditions need not be identical. Identical values can stand only once. About 79,000 compounds went through this panel and 15% of them were active in at least one assay; those are over-represented in the sample as a whole. Unmarked numbers belong to inactive results. Calls of active or inactive are those of the source. Rule as the data show it: active = growth inhibition above about 70%; inactive = the rest.

Assay [1] is described as follows: NCI Yeast Anticancer Drug Screen. Data for the rad50 strain (AID 155).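 Also: 0% = growth of vehicle-only cultures of the same strain.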 As to conditions: S. cerevisiae rad50 strain growth inhibition, active compounds read high; at 50.0 µM unless noted. The essentials: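 Vehicle-treated cultures provide the reference for the growth inhibition reported for compound-exposed, repair-deficient yeast.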
A short description of assay [2]: NCI Yeast Anticancer Drug Screen. Data for the mec2-1 strain (AID 157). As to conditions: S. cerevisiae mec2-1 strain, active compounds read high; at 50.0 µM unless noted. The essentials: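 Each compound was tested on mec2-1 yeast, a strain altered in DNA damage repair or cell cycle control. Growth inhibition is reported relative to vehicle.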
The nature of assay [3]: NCI Yeast Anticancer Drug Screen. Data for the sgs1 mgt1 strain (AID 161).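 Also: 0% = growth of cultures given vehicle only.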 As to conditions: S. cerevisiae sgs1 mgt1 strain, active compounds read high; at 50.0 µM unless noted. The essentials:
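Inhibition of yeast growth, normalised to vehicle-treated controls, is reported for a strain bearing genetic alterations in DNA damage repair.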

The nature of assay [4]: NCI Yeast Anticancer Drug Screen. Data for the cln2 rad14 strain (AID 165).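 Also: 0% = growth equal to vehicle treated cultures.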 As to conditions: S. cerevisiae cln2 rad14 strain, active compounds read high; at 50.0 µM unless noted. The essentials: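 Test compounds were added to cln2 rad14 yeast cultures; inhibition of growth was then determined by comparison with vehicle treatment.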
Assay [5] in a line: NCI Yeast Anticancer Drug Screen. Data for the bub3 strain (AID 167). As to conditions: S. cerevisiae bub3 mutant strain, active compounds read high; at 50.0 µM unless noted. The essentials: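 Mutant yeast screening strain plus compound; vehicle-treated cultures serve as the 0% inhibition reference.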
Assay [6] is described as follows: NCI Yeast Anticancer Drug Screen. Data for the mlh1 rad18 strain (AID 175). Particulars: S. cerevisiae mlh1 rad18 strain growth inhibition, active compounds read high; at 50.0 µM unless noted. The essentials:
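Inhibition values reflect reduced growth of mutant yeast versus vehicle-treated controls following compound exposure; the mutations affect DNA damage repair.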

With `O=C1CN(c2ccccc2)C(=O)CN1NCNN1CC(=O)N(c2ccccc2)CC1=O`, the growth inhibition is -27.4% in assay [1]; 2.1% in assay [2]; -1.5% in assay [3]; 4.35% in assay [4]; -10% in assay [5]; -5% in assay [6].

Turning to `ClC(Cl)CN(Cc1ccccc1)c1ncc[nH]1`, the growth inhibition is 22.5% in assay [1]; 6.25% in assay [2]; 28% in assay [3]; -59.2% in assay [4]; 8.05% in assay [5]; 17.6% in assay [6].

On to `O=C(O)CC(CS(=O)O)C(=O)O` (centres undefined), for which the growth inhibition in assay [1] is -9.65%; in assay [2] it was -11.2%; in assay [3] it was -13.4%; in assay [4], 1.05%; in assay [5], 1.15%; in assay [6], -3.7%.

Turning to `NC1CCC(C(=O)O)CC1` (centres undefined), the growth inhibition was -3% and -3.15% in assay [1]; 0.95% and 15.9% in assay [2]; -3.5% and 4.4% in assay [3]; -52% and 57% in assay [4]; 6.15% and 61.3% in assay [5]; -7.65% and 28.4% in assay [6].

Turning to `CC(C)OC(=O)c1ccc(CCC2=CC(=O)C(Br)=CC2=O)cc1`, the growth inhibition is 50.7% in assay [1]; 62.4% in assay [2]; 65.5% in assay [3]; 56% in assay [4]; 51% in assay [5]; 90% (active) in assay [6].

As to `O=C(CCl)Nc1cc2ccccc2oc1=O`, the growth inhibition is 21% in assay [1]; 42.4% in assay [2]; 20.6% in assay [3]; 41% in assay [4]; 5.45% in assay [5]; -1.85% in assay [6].

As to `O=C(O)CNOCN1C(=O)c2ccccc2C1=O`, the growth inhibition is 11.6% in assay [1]; -1.25% in assay [2]; 13.3% in assay [3]; -21.6% in assay [4]; -16% in assay [5]; 14.4% in assay [6].

Turning to `COc1ccc2nc3cc([N+](=O)[O-])ccc3c(NCCCN(CCO)CCO)c2c1`, the growth inhibition in assay [1] is -6.7%; in assay [2], -1.75%; in assay [3], 6.9%; in assay [4], 1.75%; in assay [5], 7.75%; in assay [6], 2.6%.

Consider `CCCc1[nH]n(-c2ccccc2)c(=O)c1N=Nc1cccc(C(F)(F)F)c1`, for which the growth inhibition is -10.7% in assay [1]; -1.1% in assay [2]; -7.3% in assay [3]; -12.8% in assay [4]; -5% in assay [5]; -7.95% in assay [6].

Turning to `CCOP(=O)(OCC)C(C)(CC)N/C(=N/C(NC(C)=O)(C(F)(F)F)C(F)(F)F)NC1=NC(C(F)(F)F)(C(F)(F)F)N=C(C(F)(F)F)O1` (centres undefined), the growth inhibition in assay [1] is 1.65%; in assay [2], 4.65%; in assay [3], -26.8%; in assay [4] it was 5.3%; in assay [5], -3.1%; in assay [6], -34.1%.

As to `CCCCC1(CC)COC(=O)N(C)C1` (centres undefined), the growth inhibition was 10.8% in assay [1]; 4.95% in assay [2]; 0.65% in assay [3]; -7.6% in assay [4]; 18% in assay [5]; 3% in assay [6].

Consider `CCOc1ccc(F)cc1`, for which the growth inhibition in assay [1] was 10.7%; in assay [2] it was -13.5%; in assay [3], 16.5%; in assay [4] it was 22.6%; in assay [5] it was 6.3%; in assay [6] it was 25.9%.

Regarding `CC(=O)Nc1ccc(S(=O)(=O)N/N=C(/C)c2ccccc2)cc1`, the growth inhibition in assay [1] was -8.8%; in assay [2], -31.8%; in assay [3] it was 1.05%; in assay [4] it was 1.55%; in assay [5], -23.4%; in assay [6], -23.6%.

For `O=C(Nc1ccc(C(=O)O)cc1)Nc1cccc(Cl)c1`, the growth inhibition in assay [1] was -6.15%; in assay [2], 2.1%; in assay [3], -9.55%; in assay [4], -14.3%; in assay [5], 0.65%; in assay [6], 7.4%.

With `O=[N+]([O-])c1ccc(S/N=C\c2ccccc2)c([N+](=O)[O-])c1`, the growth inhibition in assay [1] is -9.95%; in assay [2] it was 13.7%; in assay [3], 0.25%; in assay [4], 14.6%; in assay [5], 7.2%; in assay [6] it was 8.55%.

As to `O=S(=O)(O)c1ccc(N=Nc2ccc(O)cc2)cc1`, the growth inhibition in assay [1] is -15.8% and 28.8%; in assay [2], -27.9% and -10.4%; in assay [3], -10.1%; in assay [4], -53.9%; in assay [5] it was 3.7%; in assay [6], -17.4% and 8.65%.

Take `CCCNC(=O)Cn1c(-c2ccccc2)cc2ccccc21`: the growth inhibition in assay [1] was 13.4%; in assay [2], 5.5%; in assay [3], 16.7%; in assay [4], 18.4%; in assay [5] it was 27.9%; in assay [6] it was -52.8%.

Take `N#CCNC(=O)Cc1ccccc1`: the growth inhibition in assay [1] was 10.2%; in assay [2], -10.2%; in assay [3], -10.2%; in assay [4], -12.4%; in assay [5] it was -30.3%; in assay [6], -4.7%.

Regarding `CSCCSC`, the growth inhibition in assay [1] was 10.2%; in assay [2] it was 4.6%; in assay [3], -0.1%; in assay [4], 13.4%; in assay [5], 3.4%; in assay [6], 3.65%.
